# A selection: hits, their analogues and other compounds. The true share with any hit is near 4.1%.
# DAX1 inh-1 – DAX1 (NR0B1) inhibitors, primary screen, cell-based, HEK293, Gal4-DAX1, luciferase luminescence. Nuclear receptor subfamily 0 group B member 1 (Homo sapiens), P51843. HEK293 Gal4-DAX1 luciferase reporter. inhibition, % at 6.75 µM. 0.99% of 340,000 active;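 active = inhibition above the mean over all tested compounds plus 3 SD, cut at about 4.2% in these data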;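 note: 0% = DAX1-transfected cells with DMSO and 100% = empty-vector control cells with DMSO; inhibition shows as a rise in luminescence from relieved DAX1 repression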
# Target sequence (P51843 207-470 limits assumed): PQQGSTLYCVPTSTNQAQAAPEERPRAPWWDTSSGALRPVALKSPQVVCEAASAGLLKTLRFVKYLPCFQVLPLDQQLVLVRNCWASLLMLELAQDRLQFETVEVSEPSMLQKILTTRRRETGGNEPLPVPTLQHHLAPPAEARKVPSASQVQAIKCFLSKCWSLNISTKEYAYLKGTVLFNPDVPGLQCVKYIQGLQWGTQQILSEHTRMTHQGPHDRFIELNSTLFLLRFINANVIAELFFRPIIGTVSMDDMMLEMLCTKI
# hcDAF-12 act – H. contortus DAF-12 nuclear receptor activators, primary screen, cell-based, luminescence, HEK293, lit1-tk-luc reporter | 1.4% of 370,000 active | HEK293 hcDAF-12 lit1-tk-luc reporter; 0% DMSO, 100% Δ7-dafachronic acid | AID 652067, 2013 | activation, % at 6.8 µM;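 active = activation above the mean of all tested compounds plus 3 SD, cut at about 5.5% in these data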;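 note: 100% = response to 3 µM Δ7-dafachronic acid high control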
# DAX1 inh-2 – DAX1 (NR0B1) inhibitors on StAR promoter, primary screen, cell-based, luminescence, SF-1 (NR5A1), full-length DAX-1; HEK293T StAR-luciferase reporter, SF-1/DAX-1 repression relief; inhibition, % at 6.8 µM; 1.1% of 370,000 active; AID 652010, 2013;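 active = inhibition above the mean over all tested compounds plus 3 SD, cut at about 3.6% in these data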;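 note: 0% = DAX-1 cells with DMSO and 100% = cells lacking DAX-1 with DMSO; higher inhibition means more luminescence from relief of DAX-1 repression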
# ssDAF12 agonist – S. stercoralis DAF-12 nuclear receptor activators, primary screen, cell-based, luminescence, HEK293, GRIP1 co-expression, lit1-tk-luc; Nuclear hormone receptor DAF-12 (Strongyloides stercoralis); HEK293 ssDAF-12/GRIP1 lit1-tk-luc reporter; % of 3 µM dafachronic acid response; activation, % at 6.8 µM; 1% of 370,000 active;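 active = activation above the mean over all tested compounds plus 3 SD, cut at about 0.9% in these data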;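 note: 0% = DMSO-only wells and 100% = 3 µM delta7-dafachronic acid wells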
# hgDAF-12 ag – H. glycines DAF-12 receptor agonists, primary screen, cell-based, luminescence, HEK293, GAL4 fusion, UAS-luciferase. Nuclear hormone receptor DAF-12 (Heterodera glycines), GAL4 fusion. HEK293 GAL4-hgDAF12 UAS-luciferase reporter, agonist luminescence; normalized to butyrate control. activation, % at 6.8 µM. 1.8% of 370,000 active. AID 687014, 2013;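 active = activation above a cutoff set at the mean of all screened compounds plus 3 SD, cut at about 10% in these data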;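 note: 0% = DMSO wells and 100% = sodium butyrate wells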
# Active calls of the source: *; x = no result given.
SMILES,DAX1 inh-1,hcDAF-12 act,DAX1 inh-2,ssDAF12 agonist,hgDAF-12 ag
COc1ccc(-c2cc(=O)oc3cc(OCC(=O)NCc4ccccn4)ccc23)cc1,5.7*,4,0,-1,-1
CCOC(=O)[C@@]12CCC3=C1N(CCC3)C(=O)[C@H](CC(=O)NCc1cccc3ccccc13)C2,x,-2,0,-1,1
CC1=C2NC(N)=[N+](CC3CC3)C(Cc3ccccc3)[C@@H]2n2c(=O)n(-c3ccccc3)c(=O)n2C1 (some centres not stated),x,-1,0,-1,5
Cc1ccc(C(=O)Nc2nc(=O)n(C(=O)CC(C)C)s2)cc1,1,0,0,-1,0
Cc1cccc2cc(CN(C(=O)c3cccc([N+](=O)[O-])c3)C(C)C)c(=O)[nH]c12,0,2,1,0.9*,-1
O=C(NCc1ccccn1)c1ccc2c(c1)N(Cc1ccccc1)CCS2,1,-1,0,-2,-3
COC(=O)[C@]12C[C@H](CC(=O)NCCc3ccccc3OC)C(=O)N(Cc3cccc4ccccc34)C1=C[C@H](C(C)(C)C)O[C@@H]2C,x,-1,-1,-1,-2
CC(C)C[C@H]1COc2cccc(N3CCOCC3)c2S(=O)(=O)N1,x,0,0,-1,0
COc1ccc(CC(=O)NCC2CCCN(Cc3ccc(OC)cc3F)C2)cc1 (configuration not stated),0,-1,0,-1,-2
Nc1ccc2c(=O)[nH][nH]c(=O)c2c1,-1,-2,-1,0,3
Cc1ccc(O)c(NC(=O)c2noc3c2CCCCC3)c1,1,0,1,0,4
CC(=O)NCCc1nc2cc(NC(=O)c3ccc(Cl)cc3)ccc2n1C,2,2,2,-1,11*
CC(=O)Oc1cc(O)c2c(=O)c(OC(C)=O)c(-c3ccc(OC(C)=O)c(OC(C)=O)c3)oc2c1,4.5*,x,x,x,x
COCc1cc(N2CCN(C(=O)OC(C)(C)C)C[C@H]2C)ccc1N1CCS(=O)(=O)CC1,x,0,-1,-2,-4
Nc1nc(SCC(=O)O)[nH]c(=O)c1NC(=O)c1ccco1,1,0,2,-1,2
COc1ccc(CC(=O)NCC2CCCN(Cc3ccc(F)cc3F)C2)cc1 (configuration not stated),-1,5,1,0,12*
COc1ccc(OC)c(/C=N/NC(=O)c2cnccn2)c1,4.4*,1,0,-1,1
Cc1ccc(-n2c(SCC(=O)Nc3ccccc3-c3ccccc3)nnc2-c2ccco2)cc1,x,-3,-1,-2,-1
COc1ccc(CCNC(=O)Cn2nc(-c3ccccc3)ccc2=O)cc1,x,1,-1,-1,-3
O=C(O)c1ccc(-c2nc(-c3ccc(Cl)cc3)cs2)cc1,4,5.8*,3,0,13*
COc1cc(C(=O)Nc2c(C(=O)O)[nH]c3ccccc23)cc(OC)c1OC,1,6.1*,0,1,1
CN(C)c1cccc(-c2ccnc(N3CCC(C(N)=O)CC3)n2)c1,x,1,x,-1,7
CC(OC(=O)COc1ccc(C#N)cc1)C(=O)c1ccccc1 (configuration not stated),1,-1,1,-1,1
C[C@@H]1CCN(C2CC2)S(=O)(=O)c2c(cccc2N2CCC[C@@H]2CO)O1,x,-1,0,0,2
Cc1ccc(-c2cc(C(F)F)n3ncc(C(=O)N4CCCCC4c4cccnc4)c3n2)cc1 (configuration not stated),4.5*,5.7*,0,1,-1
SMILES,DAX1 inh-1,hcDAF-12 act,DAX1 inh-2,ssDAF12 agonist,hgDAF-12 ag
O=C(O)C1Cc2[nH]cnc2C(c2ccccc2O)N1 (configuration not stated),1,6.0*,0,0,1
Brc1ccc(OCc2nc3ccccc3[nH]2)cc1,4,6.0*,2,0,12*
Cc1ccc(C)c(NC(=S)NCCCN2CCOCC2)c1,0,-1,1,0.9*,3
Cn1cc(Br)c(C(=O)NNC(=O)c2ccccc2)n1,0,-2,0,-2,0
COc1ccc(S(=O)(=O)N(C)C[C@@H]2Oc3c(NC(=O)Nc4ccccc4)cccc3C(=O)N([C@@H](C)CO)C[C@H]2C)cc1,x,-1,x,-1,-5
O=C(Nc1nccs1)c1ccc(Br)s1,1,5.8*,3,0,10
C=CCn1c(C)cc(C(=O)COc2nncc3ccccc23)c1C,1,1,2,0,13*
CSCCn1c(C(C)(C)C)cc(C(=O)O)c1C,1,0,0,-1,-1
Cc1ccccc1NC(=O)C(=O)NCCCN1CCCC1=O,1,3,3.7*,0,0
Cc1cccc(-c2ccc3c(c2)C2CC3CCN2Cc2ccc3c(c2)OCO3)c1 (configuration not stated),-1,-1,4.0*,0,0
CCc1nc(SCC(=O)Nc2cc(C)on2)n[nH]1,0,0,0,0,1
CCCN1C2CCCC1CC(NC(=O)c1ccccc1OCC)C2 (configuration not stated),1,5,2,0.9*,3
O=C(C(=O)N1CCC(CNC(=O)C2COc3ccccc3O2)CC1)c1cc2ccccc2o1 (configuration not stated),x,-1,0,-1,0
Cn1cnc(S(=O)(=O)NCc2cccs2)c1,3,0,0,1.6*,1
CCOC(=O)c1cn2nc(Oc3ccc(NC(C)=O)cc3)ccc2n1,4.9*,-1,0,1,1
CC(=O)Nc1ccc(S(=O)(=O)NCC(=O)Nc2ccc3c(c2)OCO3)cc1,-2,-1,0,2.1*,-1
c1ccc(-c2ccccc2C2Cc3nnccc3CN2)cc1 (configuration not stated),x,-2,0,0,-1
N/C(=N\N=C\c1ccc([N+](=O)[O-])cc1)c1nonc1N,0,2,1,-1,11*
CCCC1CCC2(CCCN2CCOC(=O)Nc2ccc(OC)cc2)CC1 (configuration not stated),x,-1,x,-2,1
Nc1ccc(-c2nc3cc(N)ccc3o2)cc1,1,4,2,-1,11*
CCN(CC)CCN(C(=O)c1ccc(C(=O)c2ccccc2)cc1)c1nc2cc3c(cc2s1)OCO3,0,-1,2,-1,3
Cc1ccc(NC(=O)CSc2nnc(-c3cccnc3)o2)c(C)c1,4.4*,0,1,-1,-1
CCCNC(=O)Cn1cc(S(=O)(=O)N2CCCC2)c(S(=O)(=O)N2CCCC2)c1,1,1,3.9*,-1,2
